From PubChem BioAssay (Tox21)
A number with no mark means an inactive call. Results filed as inconclusive are left out. Where a call stands in place of a potency, no number is given. Activity calls are given as the source filed them. Unless noted, the call rests on the fitted dose curve; in most records, active means well fitted curve in the direction sought with a large enough effect in the repeat runs; inconclusive means weak or mixed curves; inactive means no such curve, though single readings can be large; an effect the other way counts as inactive or inconclusive.

Legend:
[1] = biological target: Progesterone receptor (Homo sapiens) (UniProt P06401); experiment: qHTS assay to identify small molecule antagonists of the progesterone receptor (PR) signaling pathway (AID 1346795; active means well fitted inhibition curve with a large enough effect in the signal ratio in the repeat runs, not every such curve was filed as active; the % refers to the signal ratio)
Chain of Progesterone receptor (Homo sapiens) (P06401 whole entry, looked up): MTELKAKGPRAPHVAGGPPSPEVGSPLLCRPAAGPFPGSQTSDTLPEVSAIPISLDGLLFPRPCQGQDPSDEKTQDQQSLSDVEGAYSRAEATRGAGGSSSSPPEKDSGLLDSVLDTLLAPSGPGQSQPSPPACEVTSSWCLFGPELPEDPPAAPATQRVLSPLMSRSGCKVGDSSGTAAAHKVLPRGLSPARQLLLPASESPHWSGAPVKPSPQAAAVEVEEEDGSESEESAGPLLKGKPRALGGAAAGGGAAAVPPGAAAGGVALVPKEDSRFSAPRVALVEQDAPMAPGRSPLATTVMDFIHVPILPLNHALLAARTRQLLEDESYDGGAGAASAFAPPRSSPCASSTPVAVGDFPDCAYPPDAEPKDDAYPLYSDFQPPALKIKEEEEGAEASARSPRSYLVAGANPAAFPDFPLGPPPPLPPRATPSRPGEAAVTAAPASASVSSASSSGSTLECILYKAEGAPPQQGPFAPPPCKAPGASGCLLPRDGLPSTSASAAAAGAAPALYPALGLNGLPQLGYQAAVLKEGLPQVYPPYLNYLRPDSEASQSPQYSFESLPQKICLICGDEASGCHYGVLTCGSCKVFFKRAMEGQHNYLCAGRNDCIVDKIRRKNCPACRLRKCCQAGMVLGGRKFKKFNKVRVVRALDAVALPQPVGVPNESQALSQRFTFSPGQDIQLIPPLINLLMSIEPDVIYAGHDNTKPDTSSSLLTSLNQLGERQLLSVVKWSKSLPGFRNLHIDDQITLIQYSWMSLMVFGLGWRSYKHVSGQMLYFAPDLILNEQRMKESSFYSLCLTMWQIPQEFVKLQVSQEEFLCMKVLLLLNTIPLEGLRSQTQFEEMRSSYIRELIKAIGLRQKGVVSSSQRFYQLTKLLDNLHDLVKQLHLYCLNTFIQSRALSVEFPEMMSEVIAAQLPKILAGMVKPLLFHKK
How it was run: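 Read-out is fluorescence from the LiveBLAzer B/G FRET substrate, cleaved by a UAS-controlled beta-lactamase in PR-UAS-bla HEK293T cells after 16 hr exposure to compound plus 1 nM promegestone (final), followed by 2 hr at room temperature.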

[2] = qHTS assay to identify small molecule antagonists of the progesterone receptor (PR) signaling pathway - cell viability counter screen (AID 1346798); further: nearly all actives have a fitted effect of over 50% in size; further: potency means the concentration at half of the fitted maximal effect
How it was run: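 HEK293T PR-UAS-bla, 2% charcoal-stripped FBS; 4 hr pre-plate; cpd + R5020, 16 h 37C; LiveBLAzer read first; then CellTiter-Glo 30 min RT, luminescence.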

[3] = qHTS assay to identify small molecule agonists of the progesterone receptor (PR) signaling pathway - cell viability counter screen (AID 1346799; calls by dose curve; further: nearly all actives have a fitted effect of over 45% in size; further: potency means the concentration at half of the fitted maximal effect)
How it was run: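 Luminescence from CellTiter-Glo, added after the beta-lactamase FRET read in the same wells, gave cytotoxicity in PR-UAS-bla HEK293T cells treated with compounds for 16 hr at 37C.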

[4] = qHTS assay to identify small molecule antagonists of the TGF-beta/Smad signaling pathway - cell viability counter screen (AID 1346824); further: nearly all actives have a fitted effect of over 50% in size
How it was run: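 Cytotoxicity counter-screen run in the same wells as the beta-lactamase Smad reporter read: CellTiter-Glo luminescence after 30 min at room temperature. HEK 293T SBE-bla cells had 5 hr compound exposure at 37 C with TGF-beta1 (0.25 ng/mL stock).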

[5] = qHTS assay to identify small molecule agonists of the TGF-beta/Smad signaling pathway - cell viability counter screen (AID 1346829); further: top concentration of the series differs between compounds; nearly all actives have a fitted effect of over 45% in size
How it was run: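 Here the cytotoxicity of library compounds is measured in SBE-bla HEK 293T cells treated for 5 hr, using CellTiter-Glo added to wells already read for the beta-lactamase reporter.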

[6] = qHTS assay to identify small molecule agonists of the TGF-beta/Smad signaling pathway (AID 1346859; active means well fitted activation curve with a large enough effect in the signal ratio in the repeat runs, not every such curve was filed as active; the % refers to the signal ratio; further: series mostly up to about 77 µM)
How it was run: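 SBE-bla HEK 293T, 4,000 cells/well, plated o/n; cpd in DMSO, 5 hr, 37 C/5% CO2; B/G FRET substrate 2 hr RT; ex 405, em 460/530 nm.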

[7] = biological target: Thyrotropin-releasing hormone receptor (Homo sapiens) (UniProt P34981); experiment: qHTS assay to identify small molecule antagonists of the thyrotropin-releasing hormone receptor (TRHR) signaling pathway (AID 1346877; active means well fitted inhibition curve with a large enough effect in the repeat runs, not every such curve was filed as active; further: series mostly up to about 51 µM)
Chain of Thyrotropin-releasing hormone receptor (Homo sapiens) (P34981 whole entry, looked up): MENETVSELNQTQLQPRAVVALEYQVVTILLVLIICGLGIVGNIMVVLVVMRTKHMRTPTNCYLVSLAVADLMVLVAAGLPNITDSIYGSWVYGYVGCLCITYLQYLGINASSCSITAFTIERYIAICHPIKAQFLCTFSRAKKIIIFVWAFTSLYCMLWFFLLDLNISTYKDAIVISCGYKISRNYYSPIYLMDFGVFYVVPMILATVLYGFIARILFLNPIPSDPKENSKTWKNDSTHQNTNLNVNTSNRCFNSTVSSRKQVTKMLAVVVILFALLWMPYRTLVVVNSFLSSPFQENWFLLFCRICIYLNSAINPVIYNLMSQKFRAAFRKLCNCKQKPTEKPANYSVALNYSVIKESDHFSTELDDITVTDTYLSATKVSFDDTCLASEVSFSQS
How it was run: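 TRHR-expressing HEK293 cells were seeded, cultured 18 h at 37 °C, then loaded with calcium dye for 2 h. Compounds were pre-incubated 5 min at room temperature before 1 nM TRH (final) was added, and kinetic fluorescence was recorded for 3 min.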

[8] = biological target: Thyrotropin-releasing hormone receptor (Homo sapiens) (UniProt P34981); experiment: qHTS assay to identify small molecule agonists of the thyrotropin-releasing hormone receptor (TRHR) signaling pathway (AID 1346891; calls by dose curve; further: series mostly up to about 58 µM)
How it was run: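 Intracellular calcium rise, read as fluorescence every second for 3 min, served as the agonist signal in dye-loaded HEK293 cells expressing TRHR; each compound ran at 15 concentrations in triplicate.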

[9] = Human pregnane X receptor (PXR) small molecule agonists, qHTS cell viability counter screen (AID 1346977); further: nearly all actives have a fitted effect of over 50% in size
How it was run: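 PXR-Luc HepG2, 2,000 cells/well, 5% charcoal-stripped FBS; 5hr settle; cpd 24hr, 37C/5% CO2; CellTiter-Fluor at 23hr, read 1hr later (fluorescence).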

[10] = Caspase-3/7 induction in CHO-K1 cells by small molecules, qHTS assay (AID 1346980); further: nearly all actives have a fitted effect of over 15% in size
How it was run: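 Luminescent Caspase-Glo 3/7 read (30min, room temperature) quantified apoptosis induction. Cells were wild-type CHO-K1, treated with compound for 17hr at 37 C and 5% CO2.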

[11] = Caspase-3/7 induction in HepG2 cells by small molecules, qHTS cell viability counter screen (AID 1346981); further: series mostly up to about 92 µM; nearly all actives have a fitted effect of over 30% in size
How it was run: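 Wild-type HepG2 cells (2,000/well) were allowed to settle for 5 hr at 37 C, 5% CO2, then dosed with compounds in DMSO by pin transfer. After 16 hr at 37 C, CellTiter-Fluor was added and fluorescence read 1 hr later.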

[12] = biological target: Cytochrome P450 2D6 (Homo sapiens) (UniProt P10635); experiment: Cytochrome P450 Family 2 Subfamily D Member 6 (CYP2D6) small molecule antagonists: luciferase reporter qHTS assay (AID 1671196); further: nearly all actives have a fitted effect of over 50% in size; further: potency means the concentration at half of the fitted maximal effect
Chain of Cytochrome P450 2D6 (Homo sapiens) (P10635 whole entry, looked up): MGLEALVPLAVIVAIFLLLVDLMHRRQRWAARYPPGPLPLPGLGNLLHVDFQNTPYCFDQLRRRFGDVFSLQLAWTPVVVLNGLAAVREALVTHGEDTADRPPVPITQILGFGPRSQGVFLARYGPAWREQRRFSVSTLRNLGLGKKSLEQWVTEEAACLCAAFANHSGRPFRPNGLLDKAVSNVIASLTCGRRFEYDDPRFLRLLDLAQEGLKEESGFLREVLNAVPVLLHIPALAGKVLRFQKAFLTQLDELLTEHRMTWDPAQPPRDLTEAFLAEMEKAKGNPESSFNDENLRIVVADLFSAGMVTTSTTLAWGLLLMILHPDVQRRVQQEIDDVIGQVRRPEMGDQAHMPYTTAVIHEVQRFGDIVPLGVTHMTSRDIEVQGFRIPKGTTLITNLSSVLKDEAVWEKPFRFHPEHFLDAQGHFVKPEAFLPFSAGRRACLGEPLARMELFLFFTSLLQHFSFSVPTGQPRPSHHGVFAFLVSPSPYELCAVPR
How it was run: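 CYP2D6 enzyme–substrate mix was held with compound for 10 min at room temperature, then NADPH regeneration solution was added and the reaction ran 1 h at room temperature. Luciferin product was detected by luminescence after 20 min with detection reagent.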

[13] = biological target: Cytochrome P450 2C19 (Homo sapiens) (UniProt P33261); experiment: Cytochrome P450 Family 2 Subfamily C Member 19 (CYP2C19) small molecule antagonists: luciferase reporter qHTS assay (AID 1671197); further: nearly all actives have a fitted effect of over 65% in size; further: potency means the concentration at half of the fitted maximal effect
Chain of Cytochrome P450 2C19 (Homo sapiens) (P33261 whole entry, looked up): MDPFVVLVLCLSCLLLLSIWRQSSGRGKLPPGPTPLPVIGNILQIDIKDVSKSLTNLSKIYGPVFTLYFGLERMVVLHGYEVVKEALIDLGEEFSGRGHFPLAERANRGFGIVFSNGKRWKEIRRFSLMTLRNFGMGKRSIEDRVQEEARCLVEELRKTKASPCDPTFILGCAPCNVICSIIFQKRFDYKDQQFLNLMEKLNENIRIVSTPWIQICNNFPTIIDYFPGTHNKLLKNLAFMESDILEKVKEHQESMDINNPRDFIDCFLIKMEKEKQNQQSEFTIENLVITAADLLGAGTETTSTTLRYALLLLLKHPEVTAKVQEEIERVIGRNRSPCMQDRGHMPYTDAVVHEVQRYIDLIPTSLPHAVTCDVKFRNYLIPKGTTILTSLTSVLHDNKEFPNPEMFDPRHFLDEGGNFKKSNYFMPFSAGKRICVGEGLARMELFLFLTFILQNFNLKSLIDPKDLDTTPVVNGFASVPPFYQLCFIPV
How it was run: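 Light output is proportional to CYP2C19 activity: proluciferin substrate is converted to luciferin, then detected by a luciferin detection reagent that also stops the 1 h, 37C NADPH-driven reaction. Ketoconazole serves as positive control.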

[14] = Caspase-3/7 induction in HepG2 cells by small molecules, qHTS assay (AID 1346978); further: nearly all actives have a fitted effect of over 15% in size
How it was run: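 Caspase-3/7 induction was measured by Caspase-Glo 3/7 luminescence (30 min, room temperature) after a 17 hr compound exposure of wild-type HepG2 cells seeded at 2,000 per well and pre-incubated 5 hr.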

[15] = Caspase-3/7 induction in CHO-K1 cells by small molecules, qHTS cell viability counter screen (AID 1346979); further: nearly all actives have a fitted effect of over 35% in size
How it was run: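 Cells (CHO-K1, wild type) are plated at 1,500 per well and incubated 5hr. Test compounds in DMSO are then pinned in, followed by 16hr at 37C and 5% CO2. Viability is read by CellTiter-Fluor fluorescence after 1hr.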

[16] = biological target: Nuclear receptor subfamily 1 group I member 2 (Homo sapiens) (UniProt O75469); experiment: Human pregnane X receptor (PXR) small molecule agonists, qHTS assay (AID 1346982); further: nearly all actives have a fitted effect of over 35% in size; further: potency means the concentration at half of the fitted maximal effect
Chain of Nuclear receptor subfamily 1 group I member 2 (Homo sapiens) (O75469 whole entry, looked up): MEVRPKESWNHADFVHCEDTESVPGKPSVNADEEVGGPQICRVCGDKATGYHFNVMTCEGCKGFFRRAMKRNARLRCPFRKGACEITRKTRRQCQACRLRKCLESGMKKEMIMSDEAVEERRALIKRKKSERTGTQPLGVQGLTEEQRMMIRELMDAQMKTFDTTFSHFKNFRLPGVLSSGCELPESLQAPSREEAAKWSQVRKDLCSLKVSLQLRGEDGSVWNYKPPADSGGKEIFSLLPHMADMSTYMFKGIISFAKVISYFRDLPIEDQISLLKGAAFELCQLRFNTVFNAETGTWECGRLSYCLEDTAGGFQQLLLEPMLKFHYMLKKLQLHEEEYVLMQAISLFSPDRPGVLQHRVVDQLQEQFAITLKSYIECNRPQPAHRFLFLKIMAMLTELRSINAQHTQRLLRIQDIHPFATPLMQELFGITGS
How it was run: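 PXR-Luc HepG2 cells (CYP3A4 promoter-driven luciferase) were seeded in medium with 5% charcoal-stripped FBS, left 5 hr at 37 C, then exposed to compounds in DMSO for 24 hr. Luminescence was read after ONE-Glo addition.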

[17] = biological target: Progesterone receptor (Homo sapiens) (UniProt P06401); experiment: qHTS assay to identify small molecule agonists of the progesterone receptor (PR) signaling pathway (AID 1346784; calls by dose curve; further: nearly all actives have a fitted effect of over 30% in size)
How it was run: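 Beta-lactamase reporter read-out: after 16 hr compound treatment at 37C and a further 2 hr at room temperature with LiveBLAzer B/G FRET substrate, fluorescence was measured in PR-UAS-bla HEK 293T cells grown in 2% charcoal-stripped serum.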

| Structure (SMILES) | Potency [1] | Potency [2] | Potency [3] | outcome [4] | outcome [5] | outcome [6] | outcome [7] | outcome [8] | Potency [9] | Potency [10] | Potency [11] | Potency [12] | Potency [13] | Potency [14] | Potency [15] | Potency [16] | Potency [17] |
| --- | --- | --- | --- | --- | --- | --- | --- | --- | --- | --- | --- | --- | --- | --- | --- | --- | --- |
| Cc1ccc2ccccc2c1[N+](=O)[O-] | inactive | inactive | inactive | inactive | inactive | inactive | inactive | inactive | inactive | inactive | inactive | inactive | 79.6 µM (active) | – | – | – | – |
| CCCCCCCCCCCCSC#N | inactive | inactive | inactive | inactive | inactive | inactive | – | – | inactive | inactive | – | inactive | – | inactive | inactive | inactive | – |
| CC(C)=CCCC(C)C=O (stereo not drawn) | inactive | inactive | inactive | inactive | inactive | inactive | inactive | inactive | inactive | inactive | inactive | inactive | – | inactive | inactive | inactive | – |
| c1ccc(CCNc2nc(-c3ccccc3)cs2)cc1 | – | – | inactive | inactive | inactive | inactive | inactive | inactive | inactive | inactive | inactive | 17.4 µM (active) | 2.75 µM (active) | inactive | inactive | 3.76 µM (active) | inactive |
| NCCOCCOCCN | – | 15.4 µM (active) | – | inactive | inactive | – | inactive | inactive | inactive | inactive | inactive | – | inactive | inactive | – | inactive | inactive |
| COc1ccc(/C=C/S(=O)(=O)NC(=O)c2ccc(C)cc2Cl)cc1 | – | – | – | inactive | inactive | inactive | inactive | inactive | – | – | – | inactive | inactive | inactive | inactive | 27.3 µM (active) | inactive |
| N#C[C@@H]1CC(F)(F)CN1C(=O)CNC1CC2CCC(C1)N2c1ncccn1 (stereo partly drawn) | inactive | inactive | inactive | inactive | inactive | inactive | – | – | inactive | inactive | inactive | 12.6 µM (active) | 71 µM (active) | inactive | inactive | inactive | – |
| O=C1CCCN1CCO | – | – | – | inactive | inactive | inactive | inactive | inactive | – | – | inactive | inactive | inactive | inactive | inactive | inactive | inactive |
| O=C(O)c1ccc2cc(O)ccc2c1 | inactive | inactive | inactive | inactive | inactive | – | inactive | inactive | inactive | inactive | inactive | – | – | inactive | – | inactive | – |
| COC(=O)Cc1cccc2ccccc12 | inactive | inactive | inactive | inactive | inactive | inactive | – | – | inactive | inactive | – | – | 79.6 µM (active) | inactive | inactive | inactive | – |
| SCCOCCOCCS | inactive | inactive | inactive | inactive | inactive | inactive | inactive | inactive | inactive | inactive | – | – | 10 µM (active) | inactive | inactive | 4.86 µM (active) | – |
| Cc1ccc(Cl)c(OCC(O)CNC(C)(C)C)c1 (stereo not drawn) | inactive | inactive | inactive | inactive | inactive | inactive | inactive | inactive | inactive | inactive | inactive | 1.1 µM (active) | inactive | inactive | inactive | – | – |
| O=C(O)c1cccnc1Nc1cccc(C(F)(F)F)c1 | – | – | – | inactive | inactive | inactive | inactive | inactive | – | inactive | inactive | inactive | inactive | inactive | inactive | 13.3 µM (active) | inactive |
| O=C(O)c1c2ccccc2cc2ccccc12 | – | – | inactive | inactive | inactive | inactive | inactive | inactive | inactive | inactive | inactive | inactive | inactive | inactive | inactive | inactive | inactive |
| Cc1nc(C)c(C)nc1C | – | – | 30.6 µM (active) | inactive | inactive | inactive | inactive | inactive | inactive | – | inactive | – | inactive | inactive | – | inactive | inactive |
| OCC(O)c1ccccc1 (stereo not drawn) | – | 19.3 µM (active) | – | inactive | inactive | – | inactive | inactive | inactive | inactive | inactive | – | inactive | inactive | – | inactive | inactive |
| O=C(c1ccc(Cl)cc1)c1ccc(Cl)cc1 | inactive | inactive | inactive | inactive | inactive | inactive | inactive | inactive | inactive | inactive | inactive | inactive | 1 µM (active) | – | inactive | – | – |
